Results: PubChem BioAssay
Active and inactive are the calls of the source.

Columns and labels:
Albumin (Bos taurus) = Albumin (Bos taurus) (UniProt P02769); test: bovine serum albumin binders on microarray, profiling panel, artefact control for SMM control protein annotation, biochemical, small-molecule microarray, Alexa647 label, 635/667 nm fluorescence (AID 1118); conditions: BSA-A647 binding, fluorescence 635 nm, higher = more signal;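 further: score merges 667 nm emission intensity and signal-to-noise per printed compound spot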
[1] = small-molecule microarray binders of probe aXIP, primary screen, biochemical, NeuroSMM set, 635/667 nm fluorescence (AID 1119); conditions: higher = more signal, called active from +8 up or from −8 down;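 further: probe is the protein aXip251-270 applied at 1 µg/mL to compound-printed slides; binding of probe to printed compounds measured as 667 nm fluorescence plus signal to noise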
[2] = small-molecule binders of probe aNOTCH3, primary screen, biochemical, small-molecule microarray, 635/667 nm fluorescence (AID 1120); conditions: higher = more signal;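 further: probe is a biotin-tagged antibody raised against NOTCH3 rather than NOTCH3 protein; score merges spot fluorescence near 667 nm with spot signal to noise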
[3] = small-molecule binders of probe aNOTCH2, primary screen, biochemical, small-molecule microarray, 635/667 nm fluorescence (AID 1121); conditions: higher = more signal;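 further: score merges feature fluorescence read at 667 nm with its signal to noise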
[4] = target: Carbonic anhydrase 2 (Homo sapiens) (UniProt P00918); test: CAII small-molecule binders, profiling panel, biochemical, small-molecule microarray, Alexa647-labelled CAII (AID 1122); conditions: CAII-A647 binding fluorescence, higher = more signal
[5] = COS7 lysate on small-molecule microarray, probe aHis, 635 nm (AID 1123); conditions: COS7 cell lysate, fluorescence, higher = more signal;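 further: z-score combines 667nm fluorescence intensity with signal-to-noise per printed compound spot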
[6] = compound binding in COS7 lysate, probe aLAP1, primary screen, cell lysate, small-molecule microarray (AID 1124); conditions: probe aLAP1, fluorescence, higher = more signal;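 further: lysate comes from COS7 cells expressing LAP1 and is applied at 0.3 µg/mL; score merges spot fluorescence near 667 nm with signal-to-noise over triplicate slides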
Sam68 (KHDRBS1) = test: Sam68 small-molecule binders, primary screen, biochemical, small-molecule microarray, 635 nm fluorescence (AID 1125); conditions: small-molecule microarray binding, higher = more signal;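 further: score merges 667 nm channel intensity with signal to noise over triplicate slides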
[7] = tested on: Chordin-like protein 2 (CHRDL2); test: CHRDL2 small-molecule binders, primary screen, biochemical, small-molecule microarray, 635 nm fluorescence (AID 1126); conditions: small-molecule microarray binding, fluorescence 635 nm; higher = more signal;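 further: printed compound slides probed with Chrdl2 protein at 4 µg/mL for 1 h at 4 C; score merges 667 nm emission intensity with signal to noise over three replicate slides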
[8] = target: Concanavalin-A (Canavalia ensiformis) (UniProt P02866); test: ConA small-molecule binders, primary screen, artefact control for SMM control protein annotation, biochemical, small-molecule microarray, Alexa647 label, 635 nm (AID 1127); conditions: ConA-A647 binding fluorescence, higher = more signal;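 further: z combines 667 nm emission intensity with signal-to-noise across three replicate slides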
[9] = anti-His antibody binders, primary screen, artefact control for SMM control protein annotation, biochemical, small-molecule microarray, 635 nm fluorescence (AID 1128); conditions: anti-His Alexa647 antibody binding, higher = more signal;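 further: score merges feature fluorescence with signal-to-noise for each printed compound spot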
[10] = tested on: Human papillomavirus type 1a E7 protein (residues 1-88); test: HPV1a E7 small-molecule binders, primary screen, biochemical, small-molecule microarray, residues 1-88, 635 nm (AID 1129); conditions: small-molecule microarray binding, fluorescence 635 nm; higher = more signal
[11] = target: Focal adhesion kinase 1 (Homo sapiens) (UniProt Q05397); test: small-molecule microarray binders of FAK, primary screen, biochemical, 635/667 nm fluorescence, BSA, DTT (AID 1130); conditions: PTK2 binding, 635 nm fluorescence, higher = more signal;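 further: composite of spot emission at 667 nm and signal to noise over triplicate slides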
[12] = tested on: Fibrinogen (Alexa647-labelled); test: fibrinogen binders on compound microarrays, profiling panel, artefact control for SMM control-protein annotation, biochemical, small-molecule microarray, 635/667 nm fluorescence (AID 1131); conditions: fibrinogen-A647 binding fluorescence, higher = more signal;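 further: z-score merges 667 nm fluorescence with per-spot signal-to-noise over triplicate slides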
[13] = target: Follistatin (Homo sapiens) (UniProt P19883); test: follistatin binders on small-molecule microarrays, primary screen, biochemical, small-molecule microarray, 635/667 nm fluorescence (AID 1132); conditions: FST binding, 635 nm fluorescence, higher = more signal
[14] = target: Fibroblast growth factor 2 (Homo sapiens) (UniProt P09038); test: FGF2 binders on small-molecule microarrays, primary screen, biochemical, small-molecule microarray, 635/667 nm fluorescence (AID 1133); conditions: small-molecule microarray binding, FGF2, fluorescence 635/667; higher = more signal
[15] = mitochondrial membrane potential change in A549 cells, profiling panel, cell-based, JC-1 fluorescence, basal, 24 h, 100 nL (AID 1138); conditions: higher = more signal;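 further: A549 lung adenocarcinoma cells under basal conditions with no added stimulus; test concentration not given here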
Lefty1 = Lefty1 binders on small-molecule microarrays, primary screen, biochemical, small-molecule microarray, 635/667 nm fluorescence (AID 1139); conditions: small-molecule microarray binding, fluorescence 635/667; higher = more signal
[16] = tested on: wheat germ agglutinin (Triticum aestivum), Alexa647-labelled; test: wheat germ agglutinin binders on compound microarrays, profiling panel, artefact control for SMM control-protein annotation, biochemical, small-molecule microarray, 635/667 nm fluorescence (AID 1140); conditions: WGA-A647 binding, 635 nm fluorescence, higher = more signal;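 further: score merges 667 nm feature emission with signal to noise over triplicate slides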
[17] = target: Luciferin 4-monooxygenase (Photinus pyralis) (UniProt P08659); test: firefly luciferase enzyme inhibitors, primary screen, biochemical, luminescence, purified enzyme, 2006 set (AID 1141); conditions: SteadyGlo luminescence, 30 min, higher = more signal, called active from +8 up or from −8 down;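 further: cell-free assay with purified firefly luciferase at 100 ng per well in PBS; test concentration not given here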
Luciferin 4-monooxygenase (Photinus pyralis), sequence (P08659 whole entry, looked up): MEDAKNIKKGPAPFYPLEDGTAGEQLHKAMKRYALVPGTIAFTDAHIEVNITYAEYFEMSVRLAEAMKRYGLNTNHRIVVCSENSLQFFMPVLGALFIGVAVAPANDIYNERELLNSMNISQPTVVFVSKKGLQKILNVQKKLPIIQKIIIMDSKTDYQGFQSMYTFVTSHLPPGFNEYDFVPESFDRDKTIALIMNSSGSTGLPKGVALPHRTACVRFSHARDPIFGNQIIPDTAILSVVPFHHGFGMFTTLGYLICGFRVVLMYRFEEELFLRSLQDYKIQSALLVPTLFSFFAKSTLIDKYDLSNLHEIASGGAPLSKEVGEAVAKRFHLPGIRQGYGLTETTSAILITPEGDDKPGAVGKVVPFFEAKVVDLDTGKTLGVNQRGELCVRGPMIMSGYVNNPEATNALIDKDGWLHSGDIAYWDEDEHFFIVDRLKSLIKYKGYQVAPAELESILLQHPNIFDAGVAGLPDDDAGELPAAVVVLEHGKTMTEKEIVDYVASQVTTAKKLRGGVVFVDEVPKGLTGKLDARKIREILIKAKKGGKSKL

Follistatin (Homo sapiens), sequence (P19883 whole entry, looked up): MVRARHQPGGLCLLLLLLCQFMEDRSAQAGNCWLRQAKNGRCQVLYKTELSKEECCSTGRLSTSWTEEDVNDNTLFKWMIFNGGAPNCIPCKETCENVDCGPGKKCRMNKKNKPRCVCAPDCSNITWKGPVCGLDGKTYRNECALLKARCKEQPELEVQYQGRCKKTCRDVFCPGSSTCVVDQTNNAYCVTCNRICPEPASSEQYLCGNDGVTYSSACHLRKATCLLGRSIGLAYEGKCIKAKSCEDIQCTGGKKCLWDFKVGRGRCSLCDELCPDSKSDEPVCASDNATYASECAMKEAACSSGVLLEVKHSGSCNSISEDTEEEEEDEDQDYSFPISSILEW
Focal adhesion kinase 1 (Homo sapiens), sequence (Q05397 whole entry, looked up): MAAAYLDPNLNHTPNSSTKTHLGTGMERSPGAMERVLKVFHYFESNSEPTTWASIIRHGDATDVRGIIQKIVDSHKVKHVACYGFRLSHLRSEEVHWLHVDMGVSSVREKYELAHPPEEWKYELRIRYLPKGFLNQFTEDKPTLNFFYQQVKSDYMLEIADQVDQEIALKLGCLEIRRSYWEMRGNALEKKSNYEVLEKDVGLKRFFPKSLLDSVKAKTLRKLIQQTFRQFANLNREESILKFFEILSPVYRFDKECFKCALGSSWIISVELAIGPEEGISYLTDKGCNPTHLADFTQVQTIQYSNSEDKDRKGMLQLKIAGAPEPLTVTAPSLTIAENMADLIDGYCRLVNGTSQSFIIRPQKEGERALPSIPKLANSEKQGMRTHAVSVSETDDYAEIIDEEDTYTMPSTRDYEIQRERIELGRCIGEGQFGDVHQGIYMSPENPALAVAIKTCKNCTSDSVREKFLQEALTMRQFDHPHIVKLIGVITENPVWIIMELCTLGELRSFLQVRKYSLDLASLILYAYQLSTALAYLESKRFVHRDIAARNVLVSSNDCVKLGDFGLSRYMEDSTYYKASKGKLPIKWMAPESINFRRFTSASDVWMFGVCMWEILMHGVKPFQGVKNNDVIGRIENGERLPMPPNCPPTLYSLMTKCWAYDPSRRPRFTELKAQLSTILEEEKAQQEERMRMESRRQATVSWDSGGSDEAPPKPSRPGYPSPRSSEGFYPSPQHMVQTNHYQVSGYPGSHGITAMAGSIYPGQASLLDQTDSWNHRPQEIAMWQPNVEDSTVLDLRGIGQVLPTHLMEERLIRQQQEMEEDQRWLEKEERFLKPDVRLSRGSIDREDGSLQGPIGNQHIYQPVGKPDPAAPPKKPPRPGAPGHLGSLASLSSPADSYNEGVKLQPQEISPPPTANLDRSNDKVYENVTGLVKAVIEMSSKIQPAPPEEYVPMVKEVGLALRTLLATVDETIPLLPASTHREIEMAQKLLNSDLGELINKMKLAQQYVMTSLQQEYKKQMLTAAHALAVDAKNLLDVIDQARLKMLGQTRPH
Fibroblast growth factor 2 (Homo sapiens), sequence (P09038 whole entry, looked up): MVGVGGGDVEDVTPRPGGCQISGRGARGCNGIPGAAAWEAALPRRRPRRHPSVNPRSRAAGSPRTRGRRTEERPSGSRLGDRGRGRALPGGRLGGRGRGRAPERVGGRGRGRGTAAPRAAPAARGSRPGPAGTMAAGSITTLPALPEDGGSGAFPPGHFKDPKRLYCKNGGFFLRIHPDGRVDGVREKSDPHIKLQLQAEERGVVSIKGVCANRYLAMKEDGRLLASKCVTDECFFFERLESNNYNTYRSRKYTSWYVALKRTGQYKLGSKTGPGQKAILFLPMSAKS
Concanavalin-A (Canavalia ensiformis), sequence (P02866 whole entry, looked up): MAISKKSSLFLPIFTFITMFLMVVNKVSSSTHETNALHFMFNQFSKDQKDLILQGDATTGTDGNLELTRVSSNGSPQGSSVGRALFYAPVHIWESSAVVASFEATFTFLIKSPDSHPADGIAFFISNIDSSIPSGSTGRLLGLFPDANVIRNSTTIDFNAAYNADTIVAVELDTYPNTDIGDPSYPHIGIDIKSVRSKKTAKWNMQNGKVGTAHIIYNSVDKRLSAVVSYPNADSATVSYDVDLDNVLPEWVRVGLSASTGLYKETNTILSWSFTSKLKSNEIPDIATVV
Albumin (Bos taurus), sequence (P02769 whole entry, looked up): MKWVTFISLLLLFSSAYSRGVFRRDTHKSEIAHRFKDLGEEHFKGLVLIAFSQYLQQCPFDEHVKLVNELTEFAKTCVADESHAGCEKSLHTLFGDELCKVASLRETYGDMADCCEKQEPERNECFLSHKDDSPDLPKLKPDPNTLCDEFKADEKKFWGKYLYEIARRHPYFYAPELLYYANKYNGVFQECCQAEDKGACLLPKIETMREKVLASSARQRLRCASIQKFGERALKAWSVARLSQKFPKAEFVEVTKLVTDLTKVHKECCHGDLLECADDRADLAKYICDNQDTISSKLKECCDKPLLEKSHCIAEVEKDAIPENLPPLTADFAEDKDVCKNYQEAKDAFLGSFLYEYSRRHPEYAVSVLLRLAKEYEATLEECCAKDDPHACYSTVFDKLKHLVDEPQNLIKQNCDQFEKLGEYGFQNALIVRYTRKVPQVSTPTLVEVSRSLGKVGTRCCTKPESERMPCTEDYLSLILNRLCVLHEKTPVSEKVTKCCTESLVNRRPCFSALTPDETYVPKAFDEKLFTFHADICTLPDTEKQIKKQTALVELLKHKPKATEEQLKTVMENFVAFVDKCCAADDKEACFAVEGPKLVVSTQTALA

Row | Compound | composite z-score (Albumin (Bos taurus)) | composite Z-score [1] | composite z-score [2] | composite z-score [3] | composite z-score [4] | composite z-score [5] | composite z-score [6] | composite z-score (Sam68 (KHDRBS1)) | composite z-score [7] | composite z-score [8] | composite z-score [9] | composite z-score [10] | composite z-score [11] | composite z-score [12] | composite z-score [13] | composite z-score [14] | z-score [15] | composite z-score (Lefty1) | composite z-score [16] | z-score [17]
1 | CN(C)C(=O)[C@@]1(Cc2ccccc2CN=[N+]=[N-])COC(c2ccc(OCCCO)cc2)=N1 | 0.819 | -0.0705 (inactive) | -0.0048 | -0.156 | 0.572 | 1.78 | -0.0884 | 0.0673 | -0.781 | 1.04 | 1.81 | 1.15 | 0.652 | 0.949 | -0.0539 | -0.572 | 1.43 | -0.42 | 0.603 | 1.15 (inactive)
2 | COCCOC(=O)N1C(=O)[C@@]2(c3ccccc31)[C@H](C(=O)N1CCN(c3ncccn3)CC1)[C@H]1C(=O)O[C@H](c3ccccc3)[C@H](c3ccccc3)N1[C@@H]2c1ccccc1OCCO | -0.448 | 0.196 (inactive) | 0.102 | -0.118 | 0.506 | 1.19 | 1.37 | 1.28 | 0.761 | 1.05 | 0.724 | 1.18 | 0.382 | 0.867 | 1.15 | 0.606 | -0.531 | 1.02 | 0.272 | -0.0896 (inactive)
3 | C=CC[C@@]12N=C(c3ccc(OCCCO)cc3)O[C@@H]1c1ccccc1N(CCC)C2=O | 0.727 | 0.414 (inactive) | 0.0968 | -0.0617 | 0.326 | 2.73 | -0.227 | 1.29 | 1.24 | 1.06 | 2.58 | 1.22 | 0.359 | 0.512 | 1.52 | 1.72 | 2.58 | 1.31 | 0.777 | -2.23 (inactive)
4 | COCCOC(=O)N1C(=O)[C@@]2(c3cc(C#CCC(C(=O)OC)C(=O)OC)ccc31)[C@H](C(N)=O)[C@H]1C(=O)O[C@H](c3ccccc3)[C@H](c3ccccc3)N1[C@@H]2c1ccc(O)cc1 | 0.751 | -0.642 (inactive) | 0.104 | -0.0282 | 0.407 | 1.97 | 0.134 | 1.3 | 0.778 | 0.951 | 2.22 | 1.23 | 0.601 | 0.92 | 1.33 | 0.468 | -2.31 | 1 | 1.06 | -0.878 (inactive)
5 | [N-]=[N+]=NCc1ccccc1[C@@H]1OC(c2ccc(OCCCO)cc2)=N[C@]1(Cc1ccccc1N=[N+]=[N-])C(=O)NCC(O)CO (stereo not given in full) | 0.98 | 0.71 (inactive) | 0.409 | 0.252 | 0.614 | 3.16 | 0.695 | 1.32 | -0.703 | 1.11 | 2.76 | 1.2 | 0.955 | 0.911 | 1.05 | 1.26 | 0.637 | -0.459 | 1.22 | -2.1 (inactive)
6 | O=C1O[C@@H](c2ccccc2)[C@@H](c2ccccc2)N2[C@@H](c3ccc(OCCO)cc3)[C@]3(C(=O)Nc4ccc(C#CC5(O)CCCCCC5)cc43)[C@@H](C(=O)Nc3nc4ccccc4s3)[C@H]12 | 0.691 | -0.144 (inactive) | 0.0169 | -0.0664 | 0.608 | 2.31 | 0.36 | 1.29 | 0.583 | 1.01 | 0.0141 | 1.24 | 0.676 | 0.964 | 1.33 | 1.54 | -2.12 | 1.22 | 1.09 | -2.6 (inactive)
7 | CN(C)c1ccc(C(O)C2C=CC3C(=O)N(Cc4ccccc4)C(=O)C3N2n2cnnc2)cc1 (stereo not given) | -0.184 | 0.111 (inactive) | -0.0023 | -0.0993 | 0.244 | 0.0348 | -0.0894 | -0.671 | 0.245 | -0.46 | 0.108 | 0.115 | -0.535 | 0.32 | 0.225 | 0.239 | -0.269 | -0.231 | 0.0743 | -1.66 (inactive)
8 | C=C(CCCC)C(=O)CC[C@H](OC(=O)c1ccccc1-c1ccccc1C(=O)O)c1ccc(OCCO)cc1 | 0.763 | -0.235 (inactive) | 0.184 | -0.185 | 0.573 | 1.2 | -0.0334 | 0.958 | 0.0139 | 0.969 | 0.321 | 0.632 | -0.0609 | 0.0905 | 0.571 | 1.26 | 0.128 | 1.1 | 0.708 | -1.95 (inactive)
9 | [N-]=[N+]=Nc1ccccc1C[C@@]1(C(=O)NCc2ccccc2)N=C(c2ccc(OCCCO)cc2)O[C@@H]1c1ccccc1N=[N+]=[N-] | 0.913 | 0.605 (inactive) | 0.467 | -0.0211 | 0.398 | 1.99 | -0.136 | 1.14 | -0.656 | 1.12 | 1.27 | 1.17 | 0.268 | 0.664 | 1.32 | 0.32 | 0.197 | -0.0327 | 1.03 | -2.56 (inactive)
10 | CCCCN1CC=CC23O[C@@H]4/C=C\CCCOC(=O)C4[C@H]2C(=O)N(C(CO)C(C)C)[C@@H]3C1=O (stereo not given in full) | -0.745 | -0.108 (inactive) | -0.0339 | -0.0504 | 0.781 | 0.0745 | -0.158 | 0.239 | -0.0768 | -0.592 | 0.0807 | -0.654 | -0.192 | -0.458 | 0.0549 | 0.0877 | -0.455 | 0.249 | -0.0096 | -0.0573 (inactive)
11 | C=CCNC(=O)[C@H]1[C@@H]2C(=O)O[C@@H](c3ccccc3)[C@@H](c3ccccc3)N2[C@@H](c2ccc(OCCO)cc2)[C@]12C(=O)Nc1ccccc12 | 0.989 | 1.76 (inactive) | -0.261 | -0.0877 | 0.74 | 2.7 | 1.15 | 1.29 | -0.832 | 1.13 | 2.03 | 0.905 | 0.624 | 0.861 | -0.034 | -0.342 | -0.287 | -0.0965 | 1.22 | -0.0907 (inactive)
